Reference: the supplement of paper PMC7156485
± gives the standard deviation of the averaged measurements.

Columns and labels:
Settings in all cases: concentration: 10 µM; 24 h
HCC1569 [1] = experiment: cell number relative to DMSO (% of DMSO); higher = more cells (less growth inhibition / toxicity)
Outline: (§1)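 Six fields per well were imaged at ×10 after the cells were fixed in 3.7% formaldehyde and stained with a rabbit anti-H1.0 antibody, an AlexaFluor 647 secondary and DAPI. The HCC1569 and TDF cells had been plated at 800 per well in 384-well plates (RPMI, 10% FBS) and treated in triplicate with compounds at 10 µM for 24 h at 37 °C. The values are the median of replicates of H1.0 nuclear intensity or cell number, as percent of the plate control. Smoothing for positional effects was applied to HCC1569 data.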

TDF [2] = experiment: as above
Outline: as §1

TDF [3] = experiment: H1.0 immunofluorescence intensity relative to DMSO (% of DMSO); higher = stronger H1.0 induction, active = 120 or more
Outline: as §1

HCC1569 [4] = experiment: H1.0 immunofluorescence intensity relative to DMSO (% of DMSO); higher = stronger H1.0 induction, active = 140 or more
Outline: as §1
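Wherever H1.0 immunofluorescence intensity relative to DMSO is given: TDF is a line of transformed human dermal fibroblasts of mesenchymal origin.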
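Wherever cell number relative to DMSO is given: TDF denotes transformed human dermal fibroblasts of mesenchymal origin.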

SMILES | cell number (HCC1569 [1]) | cell number (TDF [2]) | H1.0 immunofluorescence intensity (TDF [3]) | H1.0 immunofluorescence intensity (HCC1569 [4])
COC(=O)c1ccc2c(c1)NC(=O)C2=C(Nc1ccc(N(C)C(=O)CN2CCN(C)CC2)cc1)c1ccccc1 [Vargatef] | 95.2 | 106 | 84.3 (inactive) | 113 (inactive)
COc1cc2c(cc1O)CCC1C2CCC2(C)C(O)CCC12 (configuration not stated) [2-methoxyestradiol] | 54.3 | 11.5 | 156 (active) | 156 (active)
Nc1ncnc2c1cnn2-c1ccccc1 | 103 | 110 | 91.4 (inactive) | 104 (inactive)
O=c1cc(-c2ccc(O)c(O)c2)oc2cc(O)c(C3OC(CO)C(O)C(O)C3O)c(O)c12 (configuration not stated) [Homoorientin] | 101 | 96.2 | 100 (inactive) | 90.4 (inactive)
O=[N+]([O-])c1cc(S(=O)(=O)Nc2ccc(O)c3ccccc23)ccc1Cl [4-chloro-N-(4-hydroxy-1-naphthyl)-3-nitrobenzenesulfonamide] | 85.3 | 76.6 | 106 (inactive) | 115 (inactive)
C=C1NC(=O)C2=C(CCSC2)N1 | 102 | 99.5 | 95.5 (inactive) | 92.2 (inactive)
COC(=O)NC(C(=O)NC(Cc1ccccc1)C(O)CN(Cc1ccc(-c2ccccn2)cc1)NC(=O)C(NC(=O)OC)C(C)(C)C)C(C)(C)C (configuration not stated) [Atazanavir] | 92.7 | 79.8 | 109 (inactive) | 103 (inactive)
CN(C)c1nc(N(C)C)nc(N(C)C)n1 [Altretamine] | 103.1 ± 0.68 | 108.4 ± 0.31 | 100 (inactive) | 113 (inactive)
C[C@H]1CN(C[C@H](Cc2ccccc2)C(=O)NCC(=O)O)CC[C@@]1(C)c1cccc(O)c1 | 94.4 | 102 | 88.5 (inactive) | 107 (inactive)
CN(C(Cc1ccc(OS(=O)(=O)c2cccc3cnccc23)cc1)C(=O)N1CCN(c2ccccc2)CC1)S(=O)(=O)c1cccc2cnccc12 (configuration not stated) | 75.2 ± 17 | 95.6 ± 12 | 113 (inactive) | 127 (inactive)
CCC=CCC=CCC=CCC=CCCCCC(=O)O.[Na] [6(Z), 9(Z), 12(Z), 15(Z)-Octadecatetraenoic acid] | 102 | 91.9 | 106 (inactive) | 102 (inactive)
Br.CN1C2CCC1CC(OC(=O)C(O)c1ccccc1)C2 (configuration not stated) | 102 | 97.5 | 97.2 (inactive) | 94.6 (inactive)
CCCCCC(O)C=CC1OC(O)CC(O)C1CC=CCCCC(=O)O (configuration not stated) [Thromboxane B2] | 96.2 | 95.2 | 102 (inactive) | 97.9 (inactive)
CC(C)CC(NC(=O)C(Cc1c[nH]c2ccccc12)NC(=O)C(Cc1ccc(O)cc1)NC(=O)C(CO)NC(=O)C(Cc1c[nH]c2ccccc12)NC(=O)C(Cc1cnc[nH]1)NC(=O)C1CCC(=O)N1)C(=O)NC(CCCN=C(N)N)C(=O)N1CCCC1C(=O)NCC(N)=O (configuration not stated) [Triptorelin] | 107 | 89.6 | 97.7 (inactive) | 103 (inactive)
CCCCCC=CCC=CCC=CCC=CCCCC(=O)OC(COCCCCCCCCCCCCCCCC)COP(=O)([O-])OCC[N+](C)(C)C (configuration not stated) [Arachidonyl-PAF] | 98 | 100 | 93 (inactive) | 93.4 (inactive)
CCCCCCC(C(C)O)n1cnc2c(N)ncnc21.Cl (stereo not drawn) [erythro-9-(2-Hydroxy-3-nonyl)adenine hydrochloride] | 104 | 108 | 90.1 (inactive) | 88.6 (inactive)
CC12CCC3c4ccc(O)cc4CCC3C1CC(O)C2O (configuration not stated) [Estriol] | 98.5 | 97.8 | 101 (inactive) | 113 (inactive)
O=P(O)(O)C(O)(Cn1ccnc1)P(=O)(O)O [Zoledronic acid] | 99 | 89 | 94 (inactive) | 100 (inactive)
Cl.NC(=NCc1ccccc1)NC(=O)c1nc(Cl)c(N)nc1N [Benzamil hydrochloride] | 94.7 | 105 | 92.3 (inactive) | 105 (inactive)
CCCCCC=CCC(O)C=CC=CC=CC(O)CCCC(=O)O (configuration not stated) [Leukotriene B4] | 105 | 98.8 | 93.3 (inactive) | 102 (inactive)
CCCCCC=CCC=CCC=CCC=CCCCC(=O)OC(CO)CO [2-Arachidonoylglycerol] | 104 | 107 | 97.3 (inactive) | 99.5 (inactive)
COc1cc(-c2ccc(=O)[nH]n2)ccc1OC(F)F [Zardaverine] | 106 ± 5.7 | 107 ± 9.4 | 91.5 (inactive) | 110 (inactive)
O=C1Cc2c([nH]c3ccc(Br)cc23)-c2ccccc2N1 [Kenpaullone] | 76.3 ± 6.3 | 93.1 ± 3.2 | 91.6 (inactive) | 101 (inactive)
CCCC1OC2CC3C4CCC5=CC(=O)C=CC5(C)C4C(O)CC3(C)C2(C(=O)CO)O1 (configuration not stated) [Budesonide] | 97.2 | 94.1 | 82 (inactive) | 96.4 (inactive)

SMILES | cell number (HCC1569 [1]) | cell number (TDF [2]) | H1.0 immunofluorescence intensity (TDF [3]) | H1.0 immunofluorescence intensity (HCC1569 [4])
Cl.Clc1ccc2nsnc2c1NC1=NCCN1 [Tizanidine.HCl] | 118 | 116 | 104 (inactive) | 83.4 (inactive)
CN(C)CCCN1c2ccccc2Sc2ccccc21.Cl [Promazine hydrochloride] | 103 | 107 | 118 (inactive) | 110 (inactive)
N#CC(=Cc1ccc(O)c(O)c1)C(=O)OCC=Cc1ccccc1 | 91.9 | 105 | 90.5 (inactive) | 115 (inactive)
CCNC(=O)C1OC(n2cnc3c(NCc4ccccc4)ncnc32)C(O)C1O (configuration not stated) [N6-Benzyl-5'-N-ethylcarboxamidoadenosine] | 77 | 57.3 | 103 (inactive) | 114 (inactive)
COc1ccc(Cl)cc1NC(=O)Nc1cc(C)nc2ccccc12 [IGF-1R Inhibitor II] | 103 | 97.7 | 98.8 (inactive) | 106 (inactive)
CCN1CCCC1CNC(=O)c1cc(S(N)(=O)=O)ccc1OC (single isomer, unassigned; (-)) [(-)-Sulpiride] | 99.4 | 101 | 90.9 (inactive) | 98.5 (inactive)
CC(=O)Oc1ccccc1C(=O)Nc1ncc([N+](=O)[O-])s1 [2-{[(5-nitro-1,3-thiazol-2-yl)amino]carbonyl}phenyl acetate] | 89.4 | 95.5 | 98.5 (inactive) | 103 (inactive)
NS(=O)(=O)c1ccc(-n2nc(C(F)(F)F)cc2-c2ccc(Cl)cc2)cc1 | 90.5 | 104 | 90.5 (inactive) | 90.7 (inactive)
COCCc1ccc(OCC(O)CNC(C)C)cc1 (configuration not stated) [Metoprolol] | 104 | 99.5 | 102 (inactive) | 104 (inactive)
O=C(Nc1nc2ccccc2n1CCN1CCOCC1)c1cccc([N+](=O)[O-])c1 [IRAK-1/4 Inhibitor] | 98.2 | 104 | 91.2 (inactive) | 117 (inactive)
Nc1nc2ccc(OC(F)(F)F)cc2s1 [Riluzole] | 98.4 | 98.6 | 94.6 (inactive) | 94.6 (inactive)
COc1ccc2c(c1)c(CC(=O)O)c(C)n2Cc1ccc(F)cc1 [1-(4-Fluorobenzyl)-5-methoxy-2-methylindole-3-acetic acid] | 101 | 95.2 | 95.4 (inactive) | 85.5 (inactive)
Cl.NCCCC(N)(C(=O)O)C(F)F (racemic) [DL-alpha-Difluoromethylornithine hydrochloride] | 98.5 | 111 | 94.3 (inactive) | 92.7 (inactive)
Nc1cc(-c2ccncc2)c[nH]c1=O [amrinone] | 99.8 | 105 | 100 (inactive) | 114 (inactive)
O=NN(CCCl)C(=O)NCCCl [Carmustine] | 99 | 93.9 | 95.4 (inactive) | 89.6 (inactive)
Cl.O=C(O)C1=CCCNC1 [Guvacine hydrochloride] | 97.8 | 99.1 | 103 (inactive) | 91.1 (inactive)
O=C(Nc1nc2ccc(NC(=O)C34CC5CC(CC(C5)C3)C4)cc2s1)c1ccccc1 | 45 | 20.4 | 170 (active) | 146 (active)
CC(=O)c1ccc(N2CCOCC2)cc1O [DNA-PK Inhibitor III] | 99.1 | 93.9 | 93.9 (inactive) | 118 (inactive)
CN(Cc1cnc2nc(N)nc(N)c2n1)c1ccc(C(=O)NC(CCC(=O)O)C(=O)O)cc1 (configuration not stated) [Methotrexate] | 81.7 | 86.5 | 92.8 (inactive) | 87 (inactive)
CCCCCCCCCCCCCC(=O)NC(C)C(O)c1ccccc1 [L-erythro MAPP] | 97.3 | 103 | 98 (inactive) | 108 (inactive)
O=[NH+]C=C1C=CN(CN2C=CC(=C[NH+]=O)C=C2)C=C1.[Br-].[Br-] [1,1'-methylenebis(4-(nitrosomethyl)pyridinium) bromide] | 105 | 99 | 89.7 (inactive) | 93.7 (inactive)
CN1C(CC(=O)c2ccccc2)CCCC1CC(O)c1ccccc1.Cl (configuration not stated) | 102 | 90.9 | 102 (inactive) | 99.2 (inactive)
COc1ccc(-c2coc3cc(O)cc(O)c3c2=O)cc1 [Biochanin A] | 106 | 97.4 | 93.9 (inactive) | 90.6 (inactive)
CC1c2cccc(O)c2C(O)=C2C(=O)C3(O)C(O)=C(C(N)=O)C(=O)C(N(C)C)C3C(O)C21 (configuration not stated) [Doxycycline] | 101 | 93.9 | 108 (inactive) | 115 (inactive)
